In PubChem BioAssay (NCI) one finds growth inhibition data, which are given here for 21 compounds.

Assay [1] can be described thus: NCI Yeast Anticancer Drug Screen. Data for the rad50 strain (AID 155).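 Note: 0% = growth of vehicle-only cultures of the same strain.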 The note with it: S. cerevisiae rad50 strain growth inhibition; at 50.0 µM; hits give high values. In outline: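 Genetically altered yeast (DNA repair pathway); compound treatment; growth inhibition vs vehicle ctrl.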
Assay [2] is described as follows: NCI Yeast Anticancer Drug Screen. Data for the mec2-1 strain (AID 157). Particulars: S. cerevisiae mec2-1 strain, at 50.0 µM, hits give high values. A digest of the protocol: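 Strain: mec2-1 (DNA repair/cell cycle alteration). Compound exposure, then growth measured; inhibition expressed relative to vehicle.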
The nature of assay [3]: NCI Yeast Anticancer Drug Screen. Data for the sgs1 mgt1 strain (AID 161).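 Note: 0% = growth of cultures given vehicle only.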 The note with it: S. cerevisiae sgs1 mgt1 strain, at 50.0 µM, hits give high values. In outline: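 Inhibition of yeast growth, normalised to vehicle-treated controls, is reported for a strain bearing genetic alterations in DNA damage repair.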
Assay [4] can be described thus: NCI Yeast Anticancer Drug Screen. Data for the cln2 rad14 strain (AID 165).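 Note: 0% = growth equal to vehicle treated cultures.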 The note with it: S. cerevisiae cln2 rad14 strain, at 50.0 µM, hits give high values. In outline: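 Compounds are applied to the cln2 rad14 yeast strain, and growth is then compared with that of vehicle-treated cultures to give inhibition.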
Assay [5] can be described thus: NCI Yeast Anticancer Drug Screen. Data for the bub3 strain (AID 167). The note with it: S. cerevisiae bub3 mutant strain, at 50.0 µM, hits give high values. A digest of the protocol: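 Yeast carrying a defined mutation is treated with each compound, and growth is compared with that of vehicle-exposed cells to give inhibition.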
Assay [6] is described as follows: NCI Yeast Anticancer Drug Screen. Data for the mlh1 rad18 strain (AID 175). The note with it: S. cerevisiae mlh1 rad18 strain growth inhibition; at 50.0 µM; hits give high values. In outline:
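Read-out is yeast growth inhibition, calculated against vehicle-only controls. The compound was applied to a strain engineered with DNA damage repair alterations.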

This is part of a sample that, as a whole, favours compounds with a hit. Of some 79,000 tested, about 15% had one in any assay. Values without a mark were called inactive. Calls of active or inactive are those of the source. Cut-off read from the data, not from the text of the source: active = growth inhibition above about 70%; inactive = the rest.

In the case of `CNC(=O)OCc1nc(SC)n(Cc2ccccc2)c1COC(=O)NC`, the growth inhibition in assay [1] was 15.3%; in assay [2], 5.9%; in assay [3], 11.2%; in assay [4], -1.1%; in assay [5], -1.55%; in assay [6], 18.5%.
As for `Nc1cccc(CNC(=O)COc2ccc(Cl)cc2C(=O)O)c1`, the growth inhibition is -0.9% in assay [1]; 14% in assay [2]; -2.7% in assay [3]; -7.6% in assay [4]; 18.4% in assay [5]; 10.4% in assay [6].
In the case of `CC(=O)Nc1c(C)cc(S(=O)(=O)O)cc1C`, the growth inhibition was 6.25% in assay [1]; -0.1% in assay [2]; -8.65% in assay [3]; -58.7% in assay [4]; 28.6% in assay [5]; -18.5% in assay [6].
Consider `Cc1ccc(S(=O)(=O)C(C#N)(Cc2c[nH]c3ccccc23)Cc2c[nH]c3ccccc23)cc1`, for which the growth inhibition in assay [1] was 4.85%; in assay [2] it was 9.25%; in assay [3] it was -5.25%; in assay [4] it was -16.2%; in assay [5], 11.8%; in assay [6], 6.5%.
Take `CNC(=O)OCc1c(COC(=O)NC)c(C)n(-c2ccc(OC)cc2)c1C`: the growth inhibition in assay [1] is 20.9%; in assay [2], 3.55%; in assay [3], 42.1%; in assay [4], 15.8%; in assay [5], 31.3%; in assay [6], 42.8%.
As for `COC(=O)c1cccc2c1ccc1ccc3ccccc3c12`, the growth inhibition in assay [1] was -7.9%; in assay [2] it was -19.4%; in assay [3] it was -7.05%; in assay [4], -84.5%; in assay [5], -10.2%; in assay [6] it was -17.9%.
With `C=CCSc1ccc(Cl)cc1[N+](=O)[O-]`, the growth inhibition in assay [1] was 18.8%; in assay [2] it was -3.4%; in assay [3] it was 6.05%; in assay [4], -8.45%; in assay [5] it was 4%; in assay [6], 0.3%.
Consider `CC(O)CN(Cc1ccccc1)CC(C)O` (stereo unspecified), for which the growth inhibition was 8.1% in assay [1]; 28.9% in assay [2]; -6.7% in assay [3]; -22.9% in assay [4]; -3.5% in assay [5]; -14.9% in assay [6].
As for `Cc1ccccc1NC(=O)/C=C\C(=O)O`, the growth inhibition is 8.9% in assay [1]; -10.3% in assay [2]; -0.7% in assay [3]; 10.1% in assay [4]; -14.4% in assay [5]; 10.2% in assay [6].
As to `Cc1ccc(CNc2ccccc2)cc1`, the growth inhibition in assay [1] was 18.9%; in assay [2], -6.45%; in assay [3], 27.3%; in assay [4], 8.8%; in assay [5] it was 14.7%; in assay [6], 7.55%.
Turning to `CCCC(=O)n1[nH]c(=O)n(-c2ccc(Cl)cc2)c1=O`, the growth inhibition in assay [1] was 5.15%; in assay [2], -12.3%; in assay [3], 19.8%; in assay [4] it was 3.25%; in assay [5], -2.1%; in assay [6] it was -10.3%.
On to `Cc1ccc(S(=O)(=O)n2nc(C3OC(CO)C(O)C3O)c(O)c2C(N)=O)cc1` (stereo unspecified), for which the growth inhibition was -36.5% in assay [1]; 16.6% in assay [2]; -14.8% in assay [3]; 38.1% in assay [4]; -3% in assay [5]; 22.8% in assay [6].
As to `O=[N+]([O-])c1cc(C2ON=C(c3ccccc3)N2C23CC4CC(CC(C4)C2)C3)ccc1Cl` (stereo unspecified), the growth inhibition in assay [1] was -9.1%; in assay [2] it was 10.2%; in assay [3], 2.7%; in assay [4], 16%; in assay [5], -0.85%; in assay [6], -8.2%.
Regarding `O=C(N/C(=C\c1ccccc1Cl)c1nc2ccccc2[nH]1)c1ccccc1`, the growth inhibition was -20.5% in assay [1]; -15.1% in assay [2]; -23% in assay [3]; 10.2% in assay [4]; 38.9% in assay [5]; 10% in assay [6].
Consider `N#CN1CC[C@@H]2CC3(CCC2C1)OCCO3` (stereo partly specified), for which the growth inhibition in assay [1] is 17.6%; in assay [2], 4.3%; in assay [3], 0.3%; in assay [4], -4.45%; in assay [5], -18.4%; in assay [6], 1.5%.
For `NC(=O)Nc1ccccc1`, the growth inhibition in assay [1] is 11.4%; in assay [2], -8.6%; in assay [3], -7.55%; in assay [4], -34.5%; in assay [5] it was -5.2%; in assay [6], 14.2%.
`CCc1c[nH]c(C=O)c1CC`: the growth inhibition is 6.35% in assay [1]; -14.1% in assay [2]; -12.5% in assay [3]; 11.4% in assay [4]; -10.8% in assay [5]; 18.6% in assay [6].
For `O=S(=O)(Nc1nccs1)c1ccc(Cl)cc1`, the growth inhibition was 25.1% in assay [1]; 46% in assay [2]; 74.2% (active) in assay [3]; 20.4% in assay [4]; 33% in assay [5]; 68.2% in assay [6].
As for `CCCCCCCCCC(=O)N/N=C/c1ccccc1Cl`, the growth inhibition in assay [1] is 9.95%; in assay [2], 36.1%; in assay [3] it was 29.6%; in assay [4], -9.5%; in assay [5], 19.3%; in assay [6], 30.4%.
For `Nc1ncnc2nc(N=Nc3ccc(S(=O)(=O)O)cc3)[nH]c12`, the growth inhibition in assay [1] was 4.25%; in assay [2], -21.1%; in assay [3], -1.2%; in assay [4] it was -23.4%; in assay [5], -6.35%; in assay [6], -6.75%.
For the compound `NC(CCC(=O)NC(CSSCCCCS(=O)O)C(=O)NCC(=O)O)C(=O)O` (stereo unspecified), the growth inhibition in assay [1] is -1.65%; in assay [2] it was -8.2%; in assay [3], 11.3%; in assay [4], -10.2%; in assay [5], 14.2%; in assay [6], 1.4%.
